Composite z-score and z-score data for five compounds are collected here from PubChem BioAssay.

The nature of test [1]: small molecules captured by biotinylated probe aFSTL3 – biochemical, small-molecule microarray, fluorescence 635/667, stem cell growth factor project, primary screen (AID 1064).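 Note: measures binding of the biotinylated anti-FSTL3 antibody to printed compounds.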 The settings on record: higher = more signal.
Test [2] can be described thus: binders from COS7 lysate, DM2A8 probe, primary screen, torsin A project, cell lysate, small-molecule microarray, fluorescence 635/667 (AID 1065). To be noted: higher = more signal, COS7 lysate expressing mutant human TOR1A.
The nature of test [3]: small molecules captured by biotinylated probe aFGF2 – biochemical, small-molecule microarray, fluorescence 635/667, stem cell growth factor project, primary screen (AID 1067).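 Note: measures binding of biotinylated aFGF2 protein to printed compounds on slides; z-score merges feature fluorescence and signal-to-noise across triplicate slides.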 The settings on record: higher = more signal.
Test [4] in a line: small molecules captured by biotinylated probe aFGF10 – biochemical, small-molecule microarray, fluorescence 635/667, stem cell growth factor project, primary screen (AID 1071).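 Note: score merges 667 nm spot intensity and signal to noise from triplicate slides.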 The settings on record: higher = more signal.
Test [5] has as its target Neurogenic locus notch homolog protein 2 (Homo sapiens) (UniProt Q04721). Kind of test: small molecules binding Notch2 protein – biochemical, small-molecule microarray, 635 nm fluorescence, stem cell growth factors, primary screen (AID 1073). The settings on record: higher = more signal.
The target of test [6] is Pro-neuregulin-1, membrane-bound isoform (Homo sapiens) (UniProt Q02297). As to the kind of experiment: small molecules binding neuregulin-1 protein – biochemical, small-molecule microarray, fluorescence 635/667, psychiatric disease protein project, primary screen (AID 1075).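 Note: score combines 667 nm spot fluorescence with signal to noise.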 The settings on record: NRG1 binding, 635 nm fluorescence, higher = more signal.
Test [7] relates to Neuregulin-1 EGF-like domain. Kind of test: small molecules binding NRG1 EGF domain – biochemical, small-molecule microarray, 635 nm fluorescence, primary screen (AID 1081).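 Note: binding of the protein to compounds printed on small-molecule microarray slides.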 The settings on record: higher = more signal.
Test [8] is described as follows: FRG1 expression reporter modulators in myotubes – cell-based, C2C12 myotubes, firefly/Renilla luciferase, luminescence, FRG1 inhibition for FSHD, primary screen (AID 1084). To be noted: FRG1 promoter luciferase, higher = more signal, called active from +8 up or from −8 down.
The nature of test [9]: small molecules captured by biotinylated probe aFST – biochemical, small-molecule microarray, fluorescence 635/667, stem cell growth factor project, primary screen (AID 1086).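 Note: score merges 667 nm fluorescence with signal-to-noise of each printed compound spot.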 To be noted: higher = more signal.
Test [10] is described as follows: binders of probe aHhip on microarray, primary screen, stem cell growth factor project, biochemical, small-molecule microarray, fluorescence 635/667 (AID 1087).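 Note: score merges spot fluorescence at 667nm with spot signal to noise ratio.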 To be noted: higher = more signal.
Test [11] relates to PRMT1 (protein arginine N-methyltransferase 1). Kind of test: small molecules binding arginine methyltransferase PRMT1 – biochemical, small-molecule microarray, 635 nm fluorescence, primary screen (AID 1088).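 Note: binding of Prmt1 protein to compounds spotted on small-molecule microarray slides.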 The settings on record: higher = more signal.
Test [12] is described as follows: growth effects on S. cerevisiae YJM789 – YJM789 clinical isolate, OD600, 24 h, basal, primary screen (AID 1089).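 Note: growth of clinical yeast isolate S. cerevisiae YJM 789 seeded 1000 cells per well; test concentration not given here.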 The settings on record: higher = more signal, called active from +8 up or from −8 down.
Test [13] in a line: S. pombe growth modifiers, basal conditions – strain 972, OD600, 24 h, no modulator, primary screen (AID 1090).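 Note: basal condition with compound alone and no growth modifier present; test concentration not given here.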 To be noted: S. pombe 972 growth, higher = more signal, called active from +8 up or from −8 down.
A short description of test [14]: budding yeast growth modifiers under rapamycin – strain BY4716, OD600, 96 h, primary screen (AID 1091). Note: test concentration not given here. The settings on record: S. cerevisiae BY4716 + rapamycin, higher = more signal, called active from +8 up or from −8 down.
The target of test [15] is Torsin-1A-interacting protein 2 (Homo sapiens) (UniProt Q8NFQ8). As to the kind of experiment: small molecules binding lysate-expressed LULL1 – cell lysate, human LULL1 lysate, 635/667 nm fluorescence, primary screen (AID 1092).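 Note: probe is lysate of COS7 cells overexpressing human LULL1; score merges per-feature 667 nm fluorescence with signal-to-noise.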 The settings on record: small-molecule microarray, hLULL1 lysate binding, 635 nm fluorescence; higher = more signal.
The nature of test [16]: optical density change of DRC41 E. coli – strain DRC41, OD650, 24 h, E. coli filamentation project, primary screen (AID 1093).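 Note: MC1000 strain lacking acrAB efflux and sulA so SOS filamentation is blocked; test concentration not given here.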 To be noted: E. coli DRC41 growth, higher = more signal, called active from +8 up or from −8 down.
Test [17] is described as follows: probe aLefty2 binding to arrayed compounds – biochemical, biotinylated probe, 635/667 nm fluorescence, primary screen (AID 1094).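 Note: score merges spot fluorescence near 667 nm with spot signal-to-noise ratio.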 The settings on record: small-molecule microarray, higher = more signal.
The test system of test [18] is Noggin (protein binding on small-molecule microarray). Kind of test: small molecules binding Noggin protein – biochemical, 635/667 nm fluorescence, primary screen (AID 1095).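 Note: score merges 667 nm feature fluorescence with signal to noise over triplicate slides.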 The settings on record: 635 nm fluorescence, higher = more signal.
In test [19] the target is Neurogenic locus notch homolog protein 3 (Homo sapiens) (UniProt Q9UM47). As to the kind of experiment: small molecules binding NOTCH3 protein – biochemical, 635/667 nm fluorescence, primary screen (AID 1096). The settings on record: small-molecule microarray, 635 nm fluorescence, higher = more signal.
Test [20] is described as follows: probe aEGFR binding to arrayed compounds – biochemical, biotinylated probe, 635/667 nm fluorescence, primary screen (AID 1097).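 Note: probe is a biotinylated anti-EGFR antibody binding compounds printed on slides; score combines fluorescence near 667 nm and signal to noise of each spot.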 The settings on record: small-molecule microarray, higher = more signal.

Calls of active or inactive are those of the source.

Chain of Torsin-1A-interacting protein 2 (Homo sapiens) (Q8NFQ8 whole entry, looked up): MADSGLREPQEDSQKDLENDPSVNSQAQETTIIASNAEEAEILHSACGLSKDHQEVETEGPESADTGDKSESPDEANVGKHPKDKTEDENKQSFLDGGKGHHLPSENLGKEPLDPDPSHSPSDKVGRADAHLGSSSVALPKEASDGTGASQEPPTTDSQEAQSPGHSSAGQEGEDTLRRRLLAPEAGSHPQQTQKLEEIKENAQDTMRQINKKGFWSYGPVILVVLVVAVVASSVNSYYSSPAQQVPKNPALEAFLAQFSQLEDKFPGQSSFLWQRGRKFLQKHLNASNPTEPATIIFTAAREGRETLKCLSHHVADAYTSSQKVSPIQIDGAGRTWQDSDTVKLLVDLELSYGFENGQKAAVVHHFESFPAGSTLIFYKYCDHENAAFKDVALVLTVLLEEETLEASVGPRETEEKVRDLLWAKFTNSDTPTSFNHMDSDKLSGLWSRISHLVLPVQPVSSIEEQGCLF
Chain of Neurogenic locus notch homolog protein 2 (Homo sapiens) (Q04721 whole entry, looked up, canonical isoform): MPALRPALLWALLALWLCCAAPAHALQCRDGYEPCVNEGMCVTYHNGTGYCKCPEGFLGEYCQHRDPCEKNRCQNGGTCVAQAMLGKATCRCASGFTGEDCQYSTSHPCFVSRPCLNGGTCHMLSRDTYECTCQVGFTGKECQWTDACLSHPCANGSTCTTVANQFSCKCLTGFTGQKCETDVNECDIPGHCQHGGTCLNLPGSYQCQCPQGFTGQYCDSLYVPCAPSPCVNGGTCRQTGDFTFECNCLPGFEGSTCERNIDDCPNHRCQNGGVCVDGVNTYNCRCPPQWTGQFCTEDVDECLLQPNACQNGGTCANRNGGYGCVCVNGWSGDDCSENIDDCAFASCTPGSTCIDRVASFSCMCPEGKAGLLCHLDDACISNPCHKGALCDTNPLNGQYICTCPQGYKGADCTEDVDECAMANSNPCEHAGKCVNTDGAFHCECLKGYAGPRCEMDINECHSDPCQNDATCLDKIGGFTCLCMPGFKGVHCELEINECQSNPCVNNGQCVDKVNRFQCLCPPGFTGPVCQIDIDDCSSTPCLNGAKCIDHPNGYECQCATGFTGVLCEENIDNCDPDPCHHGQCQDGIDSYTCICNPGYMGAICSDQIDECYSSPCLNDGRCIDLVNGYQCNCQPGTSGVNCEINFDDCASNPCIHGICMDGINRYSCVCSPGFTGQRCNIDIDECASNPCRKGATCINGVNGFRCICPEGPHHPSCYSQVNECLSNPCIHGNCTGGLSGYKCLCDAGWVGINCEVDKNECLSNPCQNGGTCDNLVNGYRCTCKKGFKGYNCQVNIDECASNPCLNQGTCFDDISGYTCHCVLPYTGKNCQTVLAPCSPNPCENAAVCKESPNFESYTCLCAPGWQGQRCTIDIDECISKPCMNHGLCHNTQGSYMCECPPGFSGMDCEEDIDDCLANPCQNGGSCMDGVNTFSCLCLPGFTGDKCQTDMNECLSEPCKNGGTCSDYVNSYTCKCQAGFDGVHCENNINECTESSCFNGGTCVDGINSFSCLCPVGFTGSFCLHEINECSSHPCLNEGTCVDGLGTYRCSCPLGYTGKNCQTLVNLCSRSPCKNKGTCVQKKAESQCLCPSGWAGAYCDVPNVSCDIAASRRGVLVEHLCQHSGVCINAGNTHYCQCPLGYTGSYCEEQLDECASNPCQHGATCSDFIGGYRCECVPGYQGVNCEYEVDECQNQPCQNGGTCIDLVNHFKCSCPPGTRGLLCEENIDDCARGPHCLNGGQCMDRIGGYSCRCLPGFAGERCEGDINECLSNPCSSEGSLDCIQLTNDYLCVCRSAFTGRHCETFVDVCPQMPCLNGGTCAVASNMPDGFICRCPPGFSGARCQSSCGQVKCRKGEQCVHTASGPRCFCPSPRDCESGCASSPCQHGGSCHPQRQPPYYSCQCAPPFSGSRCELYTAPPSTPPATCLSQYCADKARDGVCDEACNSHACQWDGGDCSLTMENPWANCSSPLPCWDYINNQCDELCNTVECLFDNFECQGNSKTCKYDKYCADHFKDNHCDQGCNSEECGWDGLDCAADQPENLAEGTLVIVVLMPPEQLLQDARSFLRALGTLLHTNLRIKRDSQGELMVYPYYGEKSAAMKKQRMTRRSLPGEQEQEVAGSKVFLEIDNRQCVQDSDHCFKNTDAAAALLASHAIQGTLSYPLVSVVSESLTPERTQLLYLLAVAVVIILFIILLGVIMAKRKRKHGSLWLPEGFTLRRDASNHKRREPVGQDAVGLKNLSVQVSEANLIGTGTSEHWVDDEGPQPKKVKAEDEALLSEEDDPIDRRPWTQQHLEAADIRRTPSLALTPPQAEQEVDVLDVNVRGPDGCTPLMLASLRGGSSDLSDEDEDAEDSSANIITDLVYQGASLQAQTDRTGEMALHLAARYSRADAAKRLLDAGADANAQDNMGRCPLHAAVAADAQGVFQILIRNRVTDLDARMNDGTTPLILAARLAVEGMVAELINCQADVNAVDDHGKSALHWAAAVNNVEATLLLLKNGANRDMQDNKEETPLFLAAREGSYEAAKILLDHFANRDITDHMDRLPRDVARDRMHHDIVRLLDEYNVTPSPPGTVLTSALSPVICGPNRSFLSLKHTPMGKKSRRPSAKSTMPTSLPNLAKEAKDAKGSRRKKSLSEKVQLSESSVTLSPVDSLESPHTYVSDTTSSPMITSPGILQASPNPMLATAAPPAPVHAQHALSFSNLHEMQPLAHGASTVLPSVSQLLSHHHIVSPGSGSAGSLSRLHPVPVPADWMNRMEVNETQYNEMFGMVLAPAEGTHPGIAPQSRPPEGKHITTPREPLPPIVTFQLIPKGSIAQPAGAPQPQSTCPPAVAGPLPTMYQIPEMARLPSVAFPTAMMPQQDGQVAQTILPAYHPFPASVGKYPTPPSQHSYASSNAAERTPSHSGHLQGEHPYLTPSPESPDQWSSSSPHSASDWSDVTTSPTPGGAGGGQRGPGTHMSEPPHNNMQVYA
Chain of Pro-neuregulin-1, membrane-bound isoform (Homo sapiens) (Q02297 whole entry, looked up, the tested form may be a part, canonical isoform): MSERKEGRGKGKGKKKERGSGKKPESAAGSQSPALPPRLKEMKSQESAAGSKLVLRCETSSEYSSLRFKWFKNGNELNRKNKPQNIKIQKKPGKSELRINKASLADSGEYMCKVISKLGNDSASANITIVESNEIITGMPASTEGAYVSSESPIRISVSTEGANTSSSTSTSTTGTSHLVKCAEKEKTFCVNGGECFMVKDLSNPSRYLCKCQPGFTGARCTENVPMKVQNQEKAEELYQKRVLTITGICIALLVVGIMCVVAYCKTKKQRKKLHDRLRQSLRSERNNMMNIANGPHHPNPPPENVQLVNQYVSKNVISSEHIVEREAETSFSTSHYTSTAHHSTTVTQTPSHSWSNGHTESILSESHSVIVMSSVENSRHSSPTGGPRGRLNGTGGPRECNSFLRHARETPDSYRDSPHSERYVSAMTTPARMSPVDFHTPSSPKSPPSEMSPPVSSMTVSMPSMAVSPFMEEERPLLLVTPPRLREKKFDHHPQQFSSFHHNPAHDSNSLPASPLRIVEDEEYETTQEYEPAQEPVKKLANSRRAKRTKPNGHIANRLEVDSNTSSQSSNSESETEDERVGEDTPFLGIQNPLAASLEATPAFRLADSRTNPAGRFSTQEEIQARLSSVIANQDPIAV

`COC(=O)[C@@H]1N=C(c2ccc(OCCCO)cc2)O[C@@H]1c1ccccc1CN=[N+]=[N-]`: the composite z-score is 0.879 in test [1]; -0.744 in [2]; 0.0062 in [3]; -0.784 in test [4]; -0.549 in test [5]; 1.21 in [6]. Moreover, the composite z-score in test [7] came to 0.945; in test [9] it was 0.646; in test [10], 0.291; in test [11] it was 1.01; in test [15], 1.74; in [17] it was 0.109. Moreover, the composite z-score in test [18] was -0.0395; in [19] it was 0.327; in [20], -0.0802. The z-score in test [8] is 1.81 (inactive); in [12], 0.23 (inactive); in test [13], -0.956 (inactive); in test [14], -1.14 (inactive); in test [16], 1.05 (inactive).
For `COCCOC(=O)N1C(=O)[C@@]2(c3cc(C#CC4(O)CCCCCC4)ccc31)[C@H](c1ccccc1OCCO)N1[C@H](c3ccccc3)[C@H](c3ccccc3)OC(=O)[C@H]1[C@@H]2C(=O)N1CCCCCCC1`, the composite z-score was found to be 2.94 in test [1]; 1.24 in test [2]; 0.324 in test [3]; 0.256 in [4]; 0.869 in [5]; 1.45 in [6]. Also, the composite z-score was determined as 1.29 in [7]; 2.73 in test [9]; 1.83 in [10]; 1.54 in test [11]; 3.47 in [15]; 1.31 in test [17]. For the same compound, the composite z-score in test [18] was 1.75; in [19], 1.1; in [20] it was -0.0351. Also, the z-score is -0.926 (inactive) in [8]; 1.94 (inactive) in test [12]; 1.26 (inactive) in test [13]; 3.54 (inactive) in test [14]; 0.0805 (inactive) in test [16].
In the case of `COc1ccc(NC(=O)O[C@H]2[C@H](OC(=O)Nc3ccc4c(c3)OCO4)[C@H](OC(=O)Nc3ccc4c(c3)OCO4)[C@@H](OC)O[C@@H]2CO)cc1`, the composite z-score was determined as 0.198 in test [1]; 0.347 in test [2]; 0.0519 in test [3]; 0.739 in [4]; 0.302 in [5]; 0.978 in test [6]. Also, the composite z-score in test [7] is 0.905; in [9], 0.327; in test [10], 0.142; in [11], 1.54; in test [15], 2.96; in test [17] it was -0.121. Also, the composite z-score is -0.0137 in test [18], 0.569 in test [19] and -0.0922 in test [20]. Moreover, the z-score in test [8] was 3.53 (inactive); in test [12], 1.87 (inactive); in test [13], 1.41 (inactive); in test [14] it was 4.72 (inactive); in [16], 0.212 (inactive).
Turning to `CCN(CC)c1ccc(N2CC=CC34O[C@@H]5C=CCOC(=O)[C@@H]5[C@H]3C(=O)N(CCCO)[C@@H]4C2=O)cc1` (stereo not given in full), the composite z-score in [1] is 0.515; in test [2], 0.15; in [3] it was -0.062; in test [4], -0.679; in test [5] it was -1.04; in [6], 0.986. Also, the composite z-score in test [7] is 0.391; in [9], -0.504; in test [10] it was 0.0881; in test [11], 0.586; in [15], 1.57; in test [17], -0.139. Also, the composite z-score in test [18] is -0.927; in [19], -0.453; in test [20] it was -0.188. For the same compound, the z-score was 0.275 (inactive) in test [8]; -0.6 (inactive) in test [12]; -0.197 (inactive) in test [13]; -0.298 (inactive) in test [14]; 1.6 (inactive) in [16].
For the compound `CN(C)C(=O)[C@]1(Cc2ccccc2)N=C(c2ccc(OCCCO)cc2)O[C@@H]1c1ccccc1`, the composite z-score in test [1] was -0.129; in [2] it was 0.984; in test [3], 0.0376; in test [4] it was 1.08; in [5] it was 1.46; in [6], 1.78. Also, the composite z-score worked out at 1.28 in test [7]; 0.952 in test [9]; 0.127 in test [10]; 1.52 in [11]; 3.52 in [15]; 0.0735 in test [17]. For the same compound, the composite z-score is 0.372 in [18], 0.771 in test [19] and -0.0157 in test [20]. Moreover, the z-score is -0.306 (inactive) in test [8]; 0.0608 (inactive) in test [12]; -3.66 (inactive) in test [13]; -0.344 (inactive) in test [14]; -0.465 (inactive) in [16].
